Source: PubChem BioAssay AID1845224 (National Center for Advancing Translational Sciences (NCATS), 2023)
Results filed as inconclusive are left out. Calls of active or inactive are those of the source. The call rests on the fitted dose curve; in most records, active means well fitted curve in the direction sought with a large enough effect; inconclusive means small, poorly fitted or top-dose-only effect, or another doubt; inactive means no such curve, though single readings can be large or run the other way.

System: NanoLuc luciferase (engineered Oplophorus gracilirostris luciferase)
Experiment: Confirmatory Nanoluciferase (NLuc) qHTS assay for identification of artifact compounds. Further: % of control where 0% means no effect.
Conditions: secreted NLuc in S16 cell medium, luminescence, 5 min; series mostly up to 39 µM; activity change, negative = inhibition: at the top concentration
Summary of the method: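 Conditioned medium from NLuc-expressing S16 cells (diluted 1:55) as enzyme source; compounds 15 min at room temperature, then Nano-Glo substrate for 5 min. Luminescence normalized to no-enzyme and DMSO controls, fitted to 4-parameter Hill equation.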

Activity change, negative = inhibition, inactive:
CN1C(=O)Cc2cc(S(=O)(=O)NCc3ccccc3Cl)ccc21 -10.4%
COc1ccc(-c2cc(C(=O)Nc3cc(C(F)(F)F)ccc3Cl)no2)cc1 -1.6%
CCOC(=O)N1CCN(S(=O)(=O)N2CCCC(C(=O)NCc3cccc(OC)c3)C2)CC1 (stereo unspecified) -6.38%
Oc1ccc(C2(c3ccc(O)cc3)CC3CC2C2CCCC32)cc1 (stereo unspecified) 0.368% [at 75.8 µM]
C[C@@H]1O[C@@H](O[C@@H]2[C@@H](O)[C@H](OCCc3ccc(O)c(O)c3)O[C@H](CO[C@@H]3O[C@H](CO)[C@@H](O)[C@H](O)[C@H]3O)[C@H]2OC(=O)/C=C/c2ccc(O)c(O)c2)[C@H](O)[C@H](O)[C@H]1O 2.01%
COc1ccc(OC(=O)c2nc(SCc3ccccc3F)ncc2Cl)cc1 -0.614%
COc1ccc(-n2nc(C(=O)Nc3cccc(C)n3)c3c4ccccc4n(C)c3c2=O)cc1 5.29%
CC1(C)OC2CC(=O)OCC23C1CC(=O)C1(C)C3CC[C@@]2(C)[C@H](c3ccoc3)OC(=O)C3OC312 (stereo partly specified) 0.365%
CCOC(=O)C1=C(CNCc2ccc(Cl)cc2)NC(=O)NC1c1ccccc1 (stereo unspecified) -27.2%
CCCN(C(=O)Cc1c(C(=O)O)[nH]c2ccc(Cl)cc12)c1ccc(OCC)cc1 -2.15%
CC(C)CCC[C@@H](C)[C@H]1CC[C@H]2[C@@H]3CC[C@@H]4C[C@H](O)CC[C@]4(C)[C@H]3CC[C@]12C -5.09%
CCC1Oc2ccccc2N(CC(=O)NCc2ccc(C)cc2)C1=O (stereo unspecified) -14.7%
CC(=O)S[C@H]1CC2=CC(=O)CC[C@@]2(C)[C@H]2CC[C@@]3(C)[C@H](CC[C@]34CCC(=O)O4)[C@@H]12 -2.1% [at 19.8 µM]
CCOc1ccccc1NC(=O)N1CCCn2nc(C)cc21 0%
Cc1c(NC(=O)C(C)(C)C)cccc1-c1nc2ccccc2s1 -11.2%
COC(=O)c1scc(-c2ccc(C)cc2)c1S(=O)(=O)Nc1cc(Cl)ccc1C -2.44%
Fc1ccc(-c2cc(-c3nc(-c4ccc(Cl)cc4)no3)[nH]n2)cc1 -0.152%
CC1=CC23C(=O)C(C=C(CO)[C@@H](O)[C@]2(O)[C@H]1O)[C@H]1[C@@H](C[C@H]3C)C1(C)C (stereo partly specified) 6.21%
Cc1c(Cl)cccc1NC(=O)N1CCOc2ccccc21 -2.38%
Cc1ccc(S(=O)(=O)N2CCN(c3nc(-c4cccs4)nc4cccnc34)CC2)cc1 -0.839%
Cc1ccc(C(=O)Nc2onc3c2CCCC3)cc1 -8.25%
COc1ccccc1/C=C/c1nc(C#N)c(NCCc2ccccc2)o1 -17.7%
CCCC(=O)Nc1cc2nn(-c3ccccc3)nc2cc1C -5.59%
O=C(CSc1nc(-c2ccccc2)cn1-c1ccccc1)Nc1ccccc1 -12.3%
Cc1ccc2nc(-c3cccnc3)c(Nc3ccccc3C)n2c1 3.45%
CC(C)C[C@H](NC(=O)[C@H](Cc1ccccc1)NC(=O)CNC(=O)CNC(=O)[C@@H](N)Cc1ccc(O)cc1)C(=O)N[C@@H](CCCN=C(N)N)C(=O)N[C@@H](CCCN=C(N)N)C(=O)N[C@@H](CCC(N)=O)C(=O)N[C@@H](Cc1ccccc1)C(=O)N[C@@H](CCCCN)C(=O)N[C@H](C(=O)N[C@H](C(=O)N[C@H](C(=O)O)[C@@H](C)O)C(C)C)C(C)C 9.86% [at 4.32 µM]
COc1ccc(-c2nc3cccc(C)n3c2Nc2ccc(C)cc2)cc1 -4.83%
CCCCn1c(SCC(=O)Nc2ccc(F)cc2)nc2c(sc3ccccc32)c1=O -15.2%
Cc1ccc(NC(=O)Nc2nnc(SCC(=O)N3CCCCC3)s2)cc1 -6.83%
C[C@H](CCC(=O)O)[C@H]1CCC2C3CC[C@@H]4C[C@H](O)CC[C@]4(C)C3CC[C@@]21C (stereo partly specified) -6.93%
CCOC(=O)N1CCN(S(=O)(=O)N2CCCC(C(=O)NCc3cc(OC)ccc3OC)C2)CC1 (stereo unspecified) -22.6%
